TRPML1 agonist = agonists of human TRPML1 channel; TRPML1-expressing cells, Ca2+ dye fluorescence, FDSS; activation, % (no concentration beside the values); 410,000 compounds, 0.12% hits; in the data active = activation above about 50%; inconclusive = mostly about 30% to 49%
Target sequence (Q9GZU1 whole entry, looked up): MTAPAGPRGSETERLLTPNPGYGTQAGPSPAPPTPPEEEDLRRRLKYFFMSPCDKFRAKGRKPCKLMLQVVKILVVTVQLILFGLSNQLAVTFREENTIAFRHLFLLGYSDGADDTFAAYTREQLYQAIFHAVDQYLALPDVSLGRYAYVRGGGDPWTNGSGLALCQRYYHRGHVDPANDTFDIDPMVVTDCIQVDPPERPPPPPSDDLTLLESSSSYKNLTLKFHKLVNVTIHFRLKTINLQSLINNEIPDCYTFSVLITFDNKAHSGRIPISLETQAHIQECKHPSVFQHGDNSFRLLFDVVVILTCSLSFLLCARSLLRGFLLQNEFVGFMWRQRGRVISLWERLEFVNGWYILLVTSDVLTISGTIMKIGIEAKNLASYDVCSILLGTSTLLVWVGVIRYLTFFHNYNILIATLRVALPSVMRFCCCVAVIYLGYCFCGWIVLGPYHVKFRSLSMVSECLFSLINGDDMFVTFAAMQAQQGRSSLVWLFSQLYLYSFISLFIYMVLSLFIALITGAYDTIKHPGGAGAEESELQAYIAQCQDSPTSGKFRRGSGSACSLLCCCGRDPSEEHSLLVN
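Tet-induced TRPML1-DL cells, 1,500 per well, cultured overnight, were loaded with a no-wash Ca2+ dye for 45–90 min. Calcium fluorescence was recorded on the FDSS for 110 s after compound addition, before the EC80 agonist (4 uM 54-4) was added.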
PKM2 activator = activators of human pyruvate kinase M2; purified PKM2, Kinase-Glo ATP luminescence, activation; response scale: 0% is enzyme alone, no compound; Potency, µM (titrated, usually from 57.5 µM), hits mostly activators; 260,000 compounds, 0.34% hits; AID 1631; note: nearly all actives have a fitted effect of over 55% in size
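Kinase-Glo luminescence reports ATP generated from ADP (0.1 mM) and PEP (0.5 mM) by purified hPK-M2 after 1 h at room temperature, pH 7.2 imidazole buffer; intermediate enzyme activity allows detecting inhibitors and activators.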
TSG101-PTAP inh = blocks PTAP/TSG101 interaction to inhibit HIV-1 budding | Q99816 | Fluorescence polarization, FITC-PTAP peptide / Tsg101 binding | Potency, µM (series often up to 115 µM), hits mostly inhibitors | 340,000 tested, under 10 active; active = well fitted inhibition curve with a large enough effect in the main read-out, with a control signal flat, not every such curve was filed as active; inconclusive = small, poorly fitted or top-dose-only effect, or effect the other way, or a change in a side signal; inactive = no such curve, though single readings can be large or run the other way
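Fluorescence anisotropy tracks displacement of a FITC-tagged PTAP peptide (50 nM) from the Tsg101 binding domain (10 uM), following a 20 min room-temperature incubation at pH 7.5.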
TRPML1 inh = human mucolipin-1 channel inhibition | TRPML1-inducible cells, Ca2+ dye fluorescence, FDSS; stronger effect = lower value; inhibition of EC80 agonist-evoked calcium signal | activity change, negative = inhibition, % (no concentration beside the values) | 390,000 compounds, 0.02% hits; in the data active = activity change below about -50%; inconclusive = between about -30% and that limit;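 note: stimulus is agonist 54-4 at its EC80 concentration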
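Calcium fluorescence in TRPML1-DL cells induced overnight with Tet: a 110 s read after compound pin addition, then a 110 s antagonist read after challenge with 54-4 at 4 uM final (EC80).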
BRCA1 expr act = BRCA1 expression activation; MCF7-BRCA1-FFLuc reporter, luminescence, 48 h; response scale: scaled: vehicle 0%, 10 µM genistein 100%; Potency, µM (top dose mostly 46.1 µM), hits mostly activators; 380,000 compounds, 1.1% hits; note: nearly all actives have a fitted effect of over 80% in size
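MCF7-BRCA1-FFLuc, 2000 cells/well; 2 h attach, 37 °C/5% CO2; compound 48 h; luciferase substrate 15 min; luminescence end-point. Norm. to genistein 10 microM max activation and DMSO; concentration-response curves fitted.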
IL2 activator = activates IL-2 in a cell-based reporter assay. IL-2 activation reporter assay, cell-based qHTS; stimulated with anti-CD3/CD4/CD28 beads; in transgenic mouse T cells. activation, % (series mostly up to about 46 µM). 360,000 compounds, 0.065% hits. AID 652025; in the data active = activation above about 50%; inconclusive = mostly about 30% to 49%
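Using fluorescent plate cytometry, EGFP and DsRed are detected in transgenic mouse T cells stimulated 18 h at 37 degrees C with antibody-coated beads after 60 min compound pretreatment.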
Numbers stand for hits; ! = a repeat was not active; [ ] = dose if it differs, or a comment. Most compounds without a hit are left out; they make up all but 1.3% or so of the library. Unless noted, calls come from the whole dose curve; as a rule, active = well fitted activation curve with a large enough effect; inconclusive = small, poorly fitted or top-dose-only effect; inactive = no such curve, though single readings can be large or run the other way.

What do the screens show for `c1ccc(CSc2ncnc3sccc23)cc1`?
TRPML1 agonist: inactive; PKM2 activator: inconclusive; TSG101-PTAP inh: inactive; TRPML1 inh: inactive; BRCA1 expr act: inactive; IL2 activator: inactive

How did O=C(OC(c1ccccc1)c1nccc2ccccc12)c1cccc([N+](=O)[O-])c1 (stereo not given) do in these assays?
TRPML1 agonist: inactive; PKM2 activator: inactive; TSG101-PTAP inh: inactive; TRPML1 inh: inactive; BRCA1 expr act: 7.1µM; IL2 activator: inactive

How did O=C(C[n+]1ccccc1Br)c1ccc(F)cc1 do in these assays?
TRPML1 agonist: inactive; BRCA1 expr act: inactive

What do the screens show for `CN(C)c1ccc(/C=C(\C#N)C(=O)c2ccccc2)cc1`?
TRPML1 agonist: 71.8; PKM2 activator: inactive; TSG101-PTAP inh: inconclusive; TRPML1 inh: inconclusive; BRCA1 expr act: inactive; IL2 activator: inactive

How did COc1ccc(NC(=O)c2cc(-c3cccs3)on2)cc1OC do in these assays?
TRPML1 agonist: inactive; PKM2 activator: inactive; TSG101-PTAP inh: inactive; TRPML1 inh: inactive; BRCA1 expr act: inactive; IL2 activator: inactive

How did Cc1cc(N2CCOCC2)nc(NCc2ccccc2)n1 do in these assays?
TRPML1 agonist: 79.9; PKM2 activator: inconclusive; TSG101-PTAP inh: inactive; TRPML1 inh: inactive; BRCA1 expr act: inactive; IL2 activator: inactive

How did O=C(O)C#CC(=O)O do in these assays?
TRPML1 agonist: inactive

What do the screens show for `Cc1cccc(-n2cnc(C(=O)NC3CCCCCC3)c2)n1`?
TRPML1 agonist: inactive; PKM2 activator: inactive; TSG101-PTAP inh: inactive; TRPML1 inh: inactive; BRCA1 expr act: 10µM; IL2 activator: inactive

Results for COc1ccc2c(c1OC)C(=O)N1c3ccccc3COC21 (stereo not given) ?
TRPML1 agonist: inactive; PKM2 activator: inactive; TSG101-PTAP inh: inactive; TRPML1 inh: inactive; BRCA1 expr act: inconclusive; IL2 activator: inactive

What do the screens show for `Cc1c(C(=O)N2C[C@@H](C)O[C@@H](C)C2)oc2c(F)cccc12`?
TRPML1 agonist: inactive; PKM2 activator: inactive[0.46 µM]; TSG101-PTAP inh: inactive; TRPML1 inh: inactive; BRCA1 expr act: 11.2µM; IL2 activator: inactive

What do the screens show for `CC(C)n1c(NCc2nc3ccccc3n2C)nc2ccccc21`?
TRPML1 agonist: inactive; PKM2 activator: inactive; TSG101-PTAP inh: inactive; TRPML1 inh: inactive; BRCA1 expr act: inactive; IL2 activator: inactive

Results for C=C[C@@H]1c2ccccc2N(S(=O)(=O)c2ccc(C)cc2)[C@H](c2ccccc2)C1(C#N)C#N ?
TRPML1 agonist: 62.7!; TSG101-PTAP inh: inactive; TRPML1 inh: inactive; BRCA1 expr act: inactive; IL2 activator: inactive

What do the screens show for `COc1cccc(N/C=C/c2onc(C)c2[N+](=O)[O-])c1`?
TRPML1 agonist: inactive; PKM2 activator: inactive; TSG101-PTAP inh: inactive; TRPML1 inh: inactive; BRCA1 expr act: 3.98µM; IL2 activator: inactive

How did CCc1ccc(NC(=O)C2(c3ccccc3)CC2(Cl)Cl)cc1 (stereo not given) do in these assays?
TRPML1 agonist: 54; PKM2 activator: inactive; TSG101-PTAP inh: inactive; TRPML1 inh: inactive; BRCA1 expr act: inactive; IL2 activator: inactive

How did O=C(Nc1ccccn1)c1ccc2c(c1)S(=O)(=O)c1ccccc1C2=O do in these assays?
TRPML1 agonist: inactive; PKM2 activator: inactive; TRPML1 inh: inactive; BRCA1 expr act: inactive; IL2 activator: inactive

What do the screens show for `Cc1cc(C)cc(Nc2nnc(-n3nc(C)cc3C)c3ccccc23)c1`?
TRPML1 agonist: inactive; TRPML1 inh: inactive

Results for Cc1ccc2nc(-c3ccc(N4C(=NC(=O)CCC(=O)O)SC5CS(=O)(=O)CC54)cc3)sc2c1 (stereo not given) ?
TRPML1 agonist: inactive; PKM2 activator: inactive; TSG101-PTAP inh: inactive; TRPML1 inh: inactive; BRCA1 expr act: 5.62µM; IL2 activator: inactive

Results for Cc1[nH]c2ccccc2c1N=Nc1cccc(C(=O)O)c1 ?
TRPML1 agonist: inactive; PKM2 activator: inactive; TSG101-PTAP inh: inactive; TRPML1 inh: inactive; BRCA1 expr act: 3.2µM; IL2 activator: inactive

How did COc1cccc(-n2cc(C(=O)Nc3ccccc3C(N)=O)c3ccccc3c2=O)c1 do in these assays?
TRPML1 agonist: inactive; TRPML1 inh: inactive

Bioassay records as filed in PubChem.
